Source: PubChem BioAssay AID1053173 (Broad Institute, 2014)
Screen size: about 1,500 compounds; about 390 (26%) were called active. No rule for the calls is given here. Only a sample is shown. Potency and affinity values are given separately.

Target: Histone-lysine N-methyltransferase NSD2 (Homo sapiens) (UniProt O96028)
Assay: NSD2 methyltransferase inhibitors, dose response, biochemical, AlphaScreen, cherry-picked samples (AID 1053173);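 also: 0% = neutral control wells and -100% = positive control wells on each plate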
Settings: NSD2 H4 peptide methylation, 120 min; series mostly up to 10 µM; activity change, negative = inhibition: at the top concentration

Chain of Histone-lysine N-methyltransferase NSD2 (Homo sapiens) (O96028 whole entry, looked up): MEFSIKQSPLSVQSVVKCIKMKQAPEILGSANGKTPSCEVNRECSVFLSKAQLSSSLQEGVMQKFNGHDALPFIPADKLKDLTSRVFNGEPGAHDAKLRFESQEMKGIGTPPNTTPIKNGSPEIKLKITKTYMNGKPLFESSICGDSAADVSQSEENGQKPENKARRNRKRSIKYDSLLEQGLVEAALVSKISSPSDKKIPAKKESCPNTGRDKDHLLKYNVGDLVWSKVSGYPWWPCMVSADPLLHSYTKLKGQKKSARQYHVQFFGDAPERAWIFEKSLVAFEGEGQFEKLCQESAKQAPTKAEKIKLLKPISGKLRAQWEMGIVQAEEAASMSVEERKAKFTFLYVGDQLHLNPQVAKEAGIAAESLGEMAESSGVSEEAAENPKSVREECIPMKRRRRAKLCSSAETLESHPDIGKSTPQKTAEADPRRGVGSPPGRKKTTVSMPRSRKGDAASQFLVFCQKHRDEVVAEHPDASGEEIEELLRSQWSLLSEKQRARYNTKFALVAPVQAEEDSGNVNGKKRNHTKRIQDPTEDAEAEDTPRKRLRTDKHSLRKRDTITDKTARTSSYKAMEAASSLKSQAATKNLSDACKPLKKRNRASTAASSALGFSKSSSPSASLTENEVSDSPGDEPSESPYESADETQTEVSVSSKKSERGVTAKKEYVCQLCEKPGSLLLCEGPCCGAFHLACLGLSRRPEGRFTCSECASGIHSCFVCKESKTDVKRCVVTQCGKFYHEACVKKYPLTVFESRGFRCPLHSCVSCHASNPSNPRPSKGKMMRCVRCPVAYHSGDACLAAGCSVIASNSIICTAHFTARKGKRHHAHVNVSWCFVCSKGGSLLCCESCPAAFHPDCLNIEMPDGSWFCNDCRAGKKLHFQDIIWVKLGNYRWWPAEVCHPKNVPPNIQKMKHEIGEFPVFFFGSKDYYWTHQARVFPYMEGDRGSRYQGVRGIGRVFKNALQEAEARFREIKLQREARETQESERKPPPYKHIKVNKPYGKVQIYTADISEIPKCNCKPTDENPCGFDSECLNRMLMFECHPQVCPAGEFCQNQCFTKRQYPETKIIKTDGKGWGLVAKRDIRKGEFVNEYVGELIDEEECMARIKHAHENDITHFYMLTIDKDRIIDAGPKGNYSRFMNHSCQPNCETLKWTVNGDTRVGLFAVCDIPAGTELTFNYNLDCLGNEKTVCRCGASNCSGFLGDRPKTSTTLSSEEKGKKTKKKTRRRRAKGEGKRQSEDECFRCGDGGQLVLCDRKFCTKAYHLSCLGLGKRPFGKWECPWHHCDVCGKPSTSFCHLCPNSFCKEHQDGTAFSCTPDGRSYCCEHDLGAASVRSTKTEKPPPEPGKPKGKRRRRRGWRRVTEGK

Activity change, negative = inhibition, inactive:
CC(=O)NC1=NN(C(C)=O)C(C)(c2cccc([N+](=O)[O-])c2)S1 (stereo unspecified) -1.79%, CCOC(=O)C1(C)CCCN1C(=O)c1cccc(F)c1 (stereo unspecified) 1.47%, CC1(CC(=O)N/N=C/c2cc([N+](=O)[O-])c(O)cc2O)OCCO1 -0.127%, Cc1cc(NC(=O)COC(=O)c2cccc(S(=O)(=O)N3CCOCC3)c2)no1 2.01%, C/C(=N\NC(=O)CSc1nc2ccccc2o1)c1ccc(O)cc1 2.05%, O=C(CSc1nc(-c2ccccc2)c(-c2ccccc2)o1)Nc1nnc(-c2ccccc2)s1 -2.84%, O=C(CNc1ccc(F)cc1)N/N=C/c1c(O)ccc2ccccc12 3%, C=CCn1c(-c2ccc(OC)cc2)nc2nc3ccccc3nc21 -2.2%, O=c1[nH]c(CN2CCOCC2)nc2cc(Cl)ccc12 0.642%, CCOc1cc(/C=C/C(=O)OCC(=O)NCCN2C(=O)CSC2=O)ccc1OCC(C)C 2.25%, Cc1cccc(-n2c3nc(=O)[nH]c(=O)c-3cc3cc([N+](=O)[O-])ccc32)c1 -12%, Cc1c(N=NC2=C(O)CC(C)(C)CC2=O)c(=O)n(-c2ccccc2)n1C 3.54%, Cc1c(NC(=O)CN2C(=O)C(=O)c3ccccc32)c(=O)n(-c2ccccc2)n1C 0.571%, C/C(=C\C(=O)c1cccnc1)Nc1ccc(O)cc1 -3.39%, COc1ccc(CCNC(=O)CN2C(=O)C(=O)N(C3CCCC3)C2=O)cc1OC 2.65%, CN(C)Cc1csc(NC(=O)Nc2cccc(Cl)c2)n1 -0.974%, Cn1c(N2CCCC2)nc2c1c(=O)n(Cc1ccc(Cl)cc1)c(=O)n2C -0.716%, COCCN(C(=O)CCC(=O)Nc1cc(C)on1)C(C(=O)NC(C)(C)C)c1ccccc1Cl (stereo unspecified) -3.87%, COc1ccc(Cc2ccccc2C(=O)O)cc1 8.87%, COc1ccc(C(C[N+](=O)[O-])c2c(C)[nH]n(-c3ccccc3)c2=O)cc1 (stereo unspecified) -10.7%, O=C(NNS(=O)(=O)c1ccc(F)cc1F)c1csc(-c2cccnc2)n1 -7.29%, Cc1nn2c3ccccc3n(CCN3CCCCC3)c2nc1=O -2.99%, O=C(CCc1ccccc1)NCCCN1CCOCC1 5.13%, O=C(COc1ccccc1O)NCCN1CCOCC1 10.2%, O=C(NCCN1CCCCC1)/C(=C/c1ccco1)NC(=O)c1ccccc1 -0.137%, O=C(NCCCN1CCCC1=O)Nc1ccc(Cl)cc1Cl 0.099%, O=C(O)Cc1sc(NC2CCCCC2)nc1-c1ccc(Cl)cc1 -7.89%, Cn1c(=O)c2c(nc(CN3CCC(C(N)=O)CC3)n2Cc2ccccc2Cl)n(C)c1=O 0.375%, Cc1ccc(-n2c(C)c(C)c3c(N)ncnc32)cc1 -6.2%, CC(=O)c1ccc(-n2c(-c3cc(-c4ccco4)[nH]n3)n[nH]c2=S)cc1 -6.71%, Cc1cc(=O)[nH]c(COc2ccccc2)n1 -1.09%, COC(=O)COc1ccc(S(=O)(=O)NCC2CCCO2)cc1Cl (stereo unspecified) 1.32%, Cc1ccc(Nc2nc(-c3ccc(O)c(O)c3)cs2)nc1 -17.4%, CCOC(=O)c1sc(NC(=O)COc2ccc3c(c2)OCO3)nc1C 5.82%, COc1ccccc1OCCOc1ccc(/C=C2\C(=N)N3N=C(S(C)(=O)=O)SC3=NC2=O)cc1 -8.8%, O=C(C=Cc1ccccc1)c1cc(Br)ccc1O -0.786%, Cc1sc2ncnc(SCC(=O)Nc3ccc(CN4CCCC4)cc3)c2c1C -4.45%, Nc1nc(O)c(Sc2ccccc2[N+](=O)[O-])c(=O)[nH]1 -5.06%, Nn1cnnc1N/N=C/c1ccc(Cl)c([N+](=O)[O-])c1 -9.15%, Cc1c(-c2ccc(/C=N/NC(=O)C(=O)Nc3ccccc3F)o2)cccc1[N+](=O)[O-] -1.12%, CC1CCC2C(C1)c1sc(=O)[nH]c1SC2(C)C (stereo unspecified) 1.19%, COc1ccc(-n2ncc3c(NCCCn4ccnc4)ncnc32)cc1 4.21%, N#Cc1ccccc1OCC(=O)OCC(=O)N1CCN(C(=O)c2ccco2)CC1 -0.885%, CCCC(=O)Nc1cc(C)cn(Cc2c(F)cccc2Cl)c1=O -4.87%, COc1ccc(-n2nnnc2SCC(=O)c2ccc3c(c2)OCCO3)cc1 -1.12%, COc1ccc(OCC(=O)NNc2c3ccccc3nc3ccccc23)cc1 2.29%, CCOC(=O)N1CCN(C(=S)NCCOC)CC1 -0.483%, O=C(CC1(O)C(=O)Nc2cc(Cl)cc(Cl)c21)c1ccncc1 (stereo unspecified) -2.95%, NS(=O)(=O)c1ccc(S(=O)(=O)N2CCN(C3CCCC3)CC2)cc1 -3.4%, CC1CCCN(S(=O)(=O)c2ccc(NC(=O)CN3CCN(C)CC3)cc2)C1 (stereo unspecified) 0.323%, O=C(NCc1ccc(Cl)cc1)c1ccc(S(=O)(=O)N2CCCCC2)cc1 -0.074%, O=C(c1ccc(S(=O)(=O)N2CCOCC2)cc1)N(c1cccc(Cl)c1)C1C=CS(=O)(=O)C1 (stereo unspecified) -0.178%, Cc1cccc(NC(=S)N2CCN(c3ccccc3F)CC2)c1C -0.373%, CC(C)c1ccc(S(=O)(=O)N2CCN(CC(=O)Nc3ccc(Cl)cc3F)CC2)cc1 4.54%, Cc1ccc(C(=O)C2CCN(S(=O)(=O)c3ccc(C(=O)O)cc3)CC2)cc1 -3.03%, CCc1cc(OCCN2C(=O)NC(C)(C)C2=O)ccc1Cl 1.68%, S=C1NCN(Cc2ccco2)CN1CCc1ccccc1 5.17%, Cc1ncc(CO)c2c1Oc1nc(-c3ccccc3)nc(SCC(=O)N3CCOCC3)c1C2 -9.28%, CCOC(=O)C(CCCP(=O)(c1ccccc1)c1ccccc1)(NC(C)=O)C(=O)OCC 5.47%, O=C(Cn1cc(C(F)(F)F)ccc1=O)Nc1ccc2c(c1)OCCO2 6.43%, Cc1ccc(Nc2nnc(SCC(=O)Nc3ccc(S(=O)(=O)N4CCOCC4)cc3)s2)cc1 2.86%, CCN(CC)c1ccc(NC(=O)COC(=O)c2ccc3ccccc3n2)cc1 -7.11%, COC(=O)C(C)(C)NC(=O)c1cccs1 -0.795%, COc1ccc(OC)c(-c2csc(-c3cccs3)n2)c1 1.38%, CCOC(=O)c1ccc(S(=O)(=O)N2CCN(c3ccccn3)CC2)cc1 -2.16%, COc1ccc(NC(=O)CN2CCN(S(=O)(=O)N3CCCCCC3)CC2)cc1 -1.77%, O=C(Nc1ccccc1)OCCCCOC(=O)Nc1ccccc1 4.68%, CCc1nc2ccc(C)cc2c(C(=O)NC2CCCCC2C)c1C (stereo unspecified) -2.38%, O=C(O)c1ccccc1NS(=O)(=O)c1ccc2ccccc2c1 1.41%, CCOc1ccccc1Nc1nnc(SCc2ccc(C(=O)OC)o2)s1 -2.68%, COCCNC(=O)c1ccc(CN2CCc3ccccc3C2)cc1 -4.36%, Cc1ccc(C(=O)Cn2cc([N+](=O)[O-])nc2C)cc1 7.26%, CC(C)(C)C1CCC2(CC1)C(Nc1cccc(C(F)(F)F)c1)=NC(=S)N2CC#N (stereo unspecified) 2.06%, COc1ccc(CCC(=O)NCCOc2ccccc2Cl)cc1 -0.849%, CSc1nsc(SCC(=O)Nc2cccc(NC(C)=O)c2)n1 -3.52%, Cc1cccnc1NC(=O)c1ccc(S(=O)(=O)N2CC(C)OC(C)C2)cc1 (stereo unspecified) 1.6%, O=C1CCCC(O)=C1N=Nc1cccc(C(=O)O)c1 -10.6%, O=C(NNC(=O)c1cccs1)c1ccc(Cl)c([N+](=O)[O-])c1 -1.5%, O=C(CNC(=O)c1ccco1)NCC(=O)OCc1ccccc1Cl -2.17%, O=C(CC(=O)NCCc1ccccc1)NCCc1ccccc1 2.4%, COc1ccccc1C(=O)NNC(=O)Cc1ccccc1 0.425%, CC(C)CC(=O)N1CCC(O)(CS(=O)(=O)Cc2ccccc2Cl)CC1 -0.256%, O=C(NC1=NCCS1)c1csc2ccccc12 3.99%, O=C(Nc1cc(C(F)(F)F)ccc1N1CCCC1)C1CC(=O)N(Cc2ccccc2)C1 (stereo unspecified) -0.7%, Cc1cc(C)c(NC(=S)N(C)C)cc1C 6.18%, COc1ccc(C2/C(=C(\O)c3cccc(OC)c3)C(=O)C(=O)N2c2ccccn2)cc1 (stereo unspecified) -2.01%, COc1ccc(C(=O)N[C@H](C(=O)NCc2ccc(C)cc2)C(C)C)cc1 -3.5%, Cc1ccc(C)c(S(=O)(=O)N2CCCOC2CNC(=O)C(=O)NCc2cccnc2)c1 (stereo unspecified) -1.12%, Nc1c2c(=O)[nH]c(O)cc2nn1-c1ccccc1 -2.54%, COc1ccc(OC)c(C(=O)Nc2c(O)ccc3ccccc23)c1 0.436%, O=c1[nH]c(CN2CCCCC2)ccc1O -3.02%, Cc1cc(=O)n2[nH]c(-c3ccco3)nc2n1 -15.9%, Cc1onc(-c2c(Cl)cccc2Cl)c1C(=O)ONC(=O)c1cc(C(F)(F)F)cc(C(F)(F)F)c1 5.31%, O=c1c2ccc([N+](=O)[O-])cc2sn1-c1ccccc1 -8.02%, O=[N+]([O-])c1ccc(-c2cccnc2)cc1 -0.274%, CCOc1ccccc1NCc1nnc(-c2ccccc2)o1 1.86%, O=C(c1cc(-c2ccc(Cl)c(Cl)c2)on1)N1CCCCCC1 3.26%, COc1ccc(C)cc1S(=O)(=O)Nc1ccccc1C 2.58%, O=[N+]([O-])c1ccc(N(CC(O)CN2CCCCC2)S(=O)(=O)c2ccccc2)cc1 (stereo unspecified) 2.36%, O=S(=O)(c1ccc2c(c1)nc1n2CCC1)N1CCOCC1 -0.647%, CCCc1nc2sc3ccccc3c(=O)c2c(=O)n1Cc1ccccc1 -0.876%, COc1ccc(CCNc2c([N+](=O)[O-])ncn2C)cc1OC 4.09%, CCOc1ccccc1N(CC(=O)NCCc1ccc(OC)c(OC)c1)S(=O)(=O)c1ccccc1 0.589%, COCc1[nH][nH]c(=O)c1C=NCC(=O)OC -0.914%, N=C1C(c2nc(-c3ccc(F)cc3)cs2)=C(O)CN1Cc1ccc(Cl)cc1 0.005%, CC(C)(C)c1[nH]nc2c1C(C1C=CCCC1)C(C#N)=C(N)O2 (stereo unspecified) 0.027%, O=C(NC1CCCCC1)c1ccc(S(=O)(=O)NCc2ccco2)cc1 -4.03%, Cn1c(=O)c2c(-c3ccccc3)n(Cc3cccnc3)cc2n(C)c1=O -1.34%, CCOC(=O)c1c(C)[nH]c(C(=O)NCCN2CCOCC2)c1C -4.3%, O=C(CCCN1C(=O)/C(=C/c2ccccc2)SC1=S)Nc1ccc(C(=O)O)c(O)c1 -8.83%, O=C(CCCN1C(=O)/C(=C/c2cccs2)SC1=S)Nc1ccc(O)c(C(=O)O)c1 -19.5%
